Records with an inconclusive call do not appear. Activity calls are given as the source filed them. The calls were made as follows, unless noted: active = hit-call score of the fitted dose curve at least 0.9, where 1 is the maximum; inactive = score below 0.9.
Columns and labels:
[1] = biological target: Paired box protein Pax-6 (Homo sapiens) (UniProt P26367); assay: ATG_Pax6_CIS: Attagene CIS-FACTORIAL HepG2 Assay for human Paired Box 6 (PAX6) (AID 2282956); conditions: HepG2 CIS-FACTORIAL PAX6 reporter transcription, RNA readout; actives raise or lower the signal
Summary of the method: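 After twenty-four hours of chemical exposure, transfected HepG2 cells are harvested for RNA. Cis-promoter reporter transcripts are amplified, fluorescently labelled and sized by capillary electrophoresis, with gain and loss of signal scored against DMSO.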

[2] = ATG_PXRE_CIS: Attagene CIS-FACTORIAL HepG2 Assay for human Pregnane X Receptor Element (PXRE) (AID 2282957); conditions: HepG2 Attagene CIS-FACTORIAL PXRE reporter, mRNA; actives raise or lower the signal
Summary of the method: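 HepG2 cells transiently transfected with cis-regulated multiple reporter transcription units; endogenous factor activity measured as reporter mRNA 24 h after dosing. RT-PCR, fluorescent primer extension, HpaI digestion, capillary electrophoresis; bidirectional fit versus DMSO baseline.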

[3] = ATG_RORE_CIS: Attagene CIS-FACTORIAL HepG2 Assay for human RAR-related Orphan Receptor Element (RORE) (AID 2282959); conditions: HepG2 Attagene cis-factorial RORE reporter, mRNA; actives raise or lower the signal
Summary of the method: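 Transient MRTU transfection of human HepG2 liver cells (FuGene 6); 24 h compound exposure; TriZol RNA, oligo(dT) RT, PCR, FAM labeling, HpaI cut, CE fragment analysis. DMSO = negative control/baseline.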

[4] = ATG_Sox_CIS: Attagene CIS-FACTORIAL HepG2 Assay for human SRY-box transcription factor (SOX) (AID 2282960); conditions: HepG2 Attagene cis-factorial SOX reporter, mRNA; actives raise or lower the signal
Summary of the method: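 Endogenous factor activity in human liver HepG2 cells carrying transfected cis-regulated reporter units. RNA taken 24 h post-dose, reverse-transcribed, PCR-amplified and sized by capillary electrophoresis. Gain or loss of signal fitted relative to DMSO.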

[5] = biological target: Transcription factor Sp1 (Homo sapiens) (UniProt P08047); assay: ATG_Sp1_CIS: Attagene CIS-FACTORIAL HepG2 Assay for human Specificity Protein 1 (Sp1) (AID 2282961); conditions: HepG2 Sp1 cis-reporter transcription, actives raise or lower the signal
Summary of the method: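 Transient MRTU-transfected HepG2, 24 h compound exposure. Total RNA → oligo(dT) RT → PCR of reporter → 6-FAM primer extension → HpaI digest → CE. Endpoint fitted both directions vs DMSO.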

[6] = ATG_SREBP_CIS: Attagene CIS-FACTORIAL HepG2 Assay for human Sterol Regulatory Element Binding (SREBP) (AID 2282962); conditions: HepG2 Attagene cis-factorial SREBP reporter, mRNA; actives raise or lower the signal
Summary of the method: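 Twenty-four hours after chemical dosing of transfected HepG2 cultures, reporter RNA was converted to cDNA, amplified, end-labelled with 6-FAM and resolved by capillary electrophoresis. Responses were fitted relative to DMSO.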

[7] = biological target: Signal transducer and activator of transcription 3 (Homo sapiens) (UniProt P40763); assay: ATG_STAT3_CIS: Attagene CIS-FACTORIAL HepG2 Assay for human Signal Transducer and Activator of Transcription 3 (STAT3) (AID 2282963); conditions: HepG2, Attagene cis-factorial STAT3 reporter transcription; actives raise or lower the signal
Summary of the method: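 HepG2 cells transiently transfected with multiple cis-element-driven reporter units report endogenous transcription factor activity. After 24 h compound exposure, reporter mRNA is measured by RT-PCR, 6-FAM labelling, HpaI digestion and capillary electrophoresis. Fitted bidirectionally versus DMSO.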

[8] = ATG_TA_CIS: Attagene CIS-FACTORIAL HepG2 Assay for human TA Basal Promoter (AID 2282964); conditions: HepG2 Attagene CIS-factorial TA basal promoter reporter; actives raise or lower the signal
Summary of the method: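 Multiplexed mRNA reporter assay, HepG2, 24 h. Reporter cDNA amplified, 6-FAM primer-extended, HpaI-cut, CE-sized; DMSO = negative control and baseline.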

[9] = ATG_TCF_b_cat_CIS: Attagene CIS-FACTORIAL HepG2 Assay for human T-Cell-Factor with beta-catenin (TCF/b-cat) (AID 2282965); conditions: HepG2 TCF/beta-catenin cis-reporter transcription, actives raise or lower the signal
Summary of the method: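 Cells of the HepG2 line carry transiently transfected reporter units whose promoters respond to endogenous factors. Twenty-four hours post-dosing, reporter mRNA induction is measured by fluorescent RT-PCR and capillary electrophoresis, with DMSO as baseline.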

[10] = ATG_TAL_CIS: Attagene CIS-FACTORIAL HepG2 Assay for human TAL Basal Promoter (AID 2282966); conditions: HepG2 Attagene cis-factorial TAL promoter reporter; actives raise or lower the signal;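 also: background control endpoint measuring basal TAL promoter reporter mRNA not a specific factor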
Summary of the method: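 HepG2 cells were transiently transfected with promoter-driven multiplexed reporter units and dosed for 24 h. Reporter mRNA was measured by RT-PCR with capillary electrophoresis fluorescence; bidirectional fits used DMSO as baseline, serving as a background control.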

[11] = ATG_TGFb_CIS: Attagene CIS-FACTORIAL HepG2 Assay for human Transforming Growth Factor (TGF) (AID 2282967); conditions: HepG2 Attagene CIS TGFb reporter, mRNA transcription; actives raise or lower the signal
Summary of the method: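 Transcript-level reporter readout: HepG2 transfectants, 24 h exposure, RNA to cDNA, reporter-specific PCR, fluorescent primer extension, capillary sizing against ROX standards. Gain- or loss-of-signal relative to DMSO.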

[12] = ATG_VDRE_CIS: Attagene CIS-FACTORIAL HepG2 Assay for human Vitamin D Receptor Element (VDRE) (AID 2282968); conditions: HepG2 VDRE cis-reporter transcription, actives raise or lower the signal
Summary of the method: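 Transiently transfected HepG2 cells carrying cis-regulated reporter transcription units were exposed for 24 h. Reporter mRNA was measured by RT-PCR with fluorescent labelling and capillary electrophoresis, and fitted in both directions against DMSO.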

[13] = biological target: X-box-binding protein 1 (Homo sapiens) (UniProt P17861); assay: ATG_Xbp1_CIS: Attagene CIS-FACTORIAL HepG2 Assay for human X-box Binding Protein 1 (XBP1) (AID 2282972); conditions: HepG2 XBP1 cis-element reporter, Attagene multiplex; actives raise or lower the signal
Summary of the method: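 After a 24-hour chemical exposure of HepG2 cells carrying cis-regulated reporters, reporter mRNA levels are assessed. Quantification uses RT-PCR, 6-FAM labelling and capillary electrophoresis. Gain- or loss-of-signal is fitted against DMSO.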

[14] = ATG_GAL4_TRANS: Attagene TRANS-FACTORIAL HepG2 Assay for GAL4 (Internal Marker) (AID 2282976; active = hit-call score of the fitted dose curve at least 0.9, where 1 is the maximum); conditions: HepG2 Attagene TRANS GAL4 internal marker reporter
Summary of the method: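 HepG2 cells transiently transfected with multiplexed GAL4-UAS reporter constructs were dosed for 24 h. Reporter mRNA was measured by RT-PCR, 6-FAM primer extension, HpaI digestion and capillary electrophoresis, and gain of signal was fitted relative to DMSO.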

[15] = biological target: Estrogen receptor (Homo sapiens) (UniProt P03372); assay: ATG_ERa_TRANS: Attagene TRANS-FACTORIAL HepG2 Assay for human Estrogen Receptor alpha (ERa) (AID 2282970; active = hit-call score of the fitted dose curve at least 0.9, where 1 is the maximum); conditions: HepG2 Attagene TRANS ERa GAL4 reporter, mRNA
Summary of the method: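 HepG2 cells transiently transfected with multiplexed GAL4-UAS reporter units; ERa activity read via exogenous chimeric NR-Gal4 protein. After 24 hour compound exposure, reporter mRNA measured by RT-PCR with 6-FAM labelling and capillary electrophoresis; gain-of-signal fitted relative to DMSO.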

[16] = ATG_M_19_TRANS: Attagene TRANS-FACTORIAL HepG2 Assay for M19 Transcription Factor (Internal Marker) (AID 2282974; active = hit-call score of the fitted dose curve at least 0.9, where 1 is the maximum); conditions: HepG2 Attagene TRANS-FACTORIAL M19 internal marker reporter
Summary of the method: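 Fluorescence of 6-FAM-labelled reporter cDNA fragments, separated by capillary electrophoresis, served as the readout. These derived from HepG2 cells carrying transfected GAL4-UAS reporter units after 24 h dosing, with DMSO as negative control.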

[17] = biological target: Glucocorticoid receptor (Homo sapiens) (UniProt P04150); assay: ATG_GR_TRANS: Attagene TRANS-FACTORIAL HepG2 Assay for human Glucocorticoid Receptor (GR) (AID 2282978; active = hit-call score of the fitted dose curve at least 0.9, where 1 is the maximum;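 also: activators score as hits since higher reporter transcript over DMSO is fitted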); conditions: HepG2 Attagene TRANS GR reporter, mRNA transcription
Summary of the method: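 Fluorescent capillary-electrophoresis quantitation of reporter mRNA is the readout, taken 24 h after dosing human HepG2 cells carrying transiently transfected GAL4-UAS reporter units activated by chimeric NR-GAL4 fusions; activity scored as induction over DMSO.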

[18] = biological target: Estrogen-related receptor gamma (Homo sapiens) (UniProt P62508); assay: ATG_ERRg_TRANS: Attagene TRANS-FACTORIAL HepG2 Assay for human Estrogen-Related Receptor gamma (ERRg) (AID 2282977; active = hit-call score of the fitted dose curve at least 0.9, where 1 is the maximum;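 also: hits increase reporter signal over DMSO so potencies reflect activators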); conditions: HepG2 Attagene TRANS reporter, ERRg transactivation
Summary of the method: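 HepG2 cells transiently transfected with multiplexed GAL4-UAS reporter units driven by chimeric NR-Gal4 proteins; 24 h exposure. Reporter mRNA quantified by RT-PCR, fluorescent labelling, HpaI digestion and capillary electrophoresis; gain of signal vs DMSO.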

Measured: AC50

X-box-binding protein 1 (Homo sapiens), sequence (P17861 whole entry, looked up): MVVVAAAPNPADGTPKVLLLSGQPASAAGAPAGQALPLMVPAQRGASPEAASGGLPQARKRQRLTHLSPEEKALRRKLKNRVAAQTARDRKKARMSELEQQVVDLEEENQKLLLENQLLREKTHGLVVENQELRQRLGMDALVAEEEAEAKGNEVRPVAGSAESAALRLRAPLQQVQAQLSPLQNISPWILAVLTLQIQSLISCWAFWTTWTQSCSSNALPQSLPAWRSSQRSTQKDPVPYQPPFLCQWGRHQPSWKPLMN
Glucocorticoid receptor (Homo sapiens), sequence (P04150 whole entry, looked up, the tested form may be a part): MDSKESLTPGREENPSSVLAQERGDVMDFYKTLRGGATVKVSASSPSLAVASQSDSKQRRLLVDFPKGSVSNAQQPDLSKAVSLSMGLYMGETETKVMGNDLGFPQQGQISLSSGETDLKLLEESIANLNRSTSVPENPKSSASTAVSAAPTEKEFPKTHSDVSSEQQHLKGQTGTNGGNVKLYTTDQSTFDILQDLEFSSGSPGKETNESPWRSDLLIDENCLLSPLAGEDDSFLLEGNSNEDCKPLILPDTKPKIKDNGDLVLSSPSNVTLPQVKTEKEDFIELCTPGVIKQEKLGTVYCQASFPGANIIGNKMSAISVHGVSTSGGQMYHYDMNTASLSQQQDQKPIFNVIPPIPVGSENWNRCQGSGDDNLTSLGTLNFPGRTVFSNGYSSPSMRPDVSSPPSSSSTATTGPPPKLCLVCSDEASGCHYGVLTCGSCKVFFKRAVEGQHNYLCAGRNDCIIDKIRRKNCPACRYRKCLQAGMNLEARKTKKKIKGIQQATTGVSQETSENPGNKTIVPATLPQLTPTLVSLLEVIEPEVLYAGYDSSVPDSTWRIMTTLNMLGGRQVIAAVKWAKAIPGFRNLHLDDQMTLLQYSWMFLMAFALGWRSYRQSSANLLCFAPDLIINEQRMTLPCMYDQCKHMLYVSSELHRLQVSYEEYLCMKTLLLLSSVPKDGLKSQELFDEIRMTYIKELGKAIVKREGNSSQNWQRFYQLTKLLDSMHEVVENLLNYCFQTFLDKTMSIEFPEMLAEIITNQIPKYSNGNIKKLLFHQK
Transcription factor Sp1 (Homo sapiens), sequence (P08047 whole entry, looked up): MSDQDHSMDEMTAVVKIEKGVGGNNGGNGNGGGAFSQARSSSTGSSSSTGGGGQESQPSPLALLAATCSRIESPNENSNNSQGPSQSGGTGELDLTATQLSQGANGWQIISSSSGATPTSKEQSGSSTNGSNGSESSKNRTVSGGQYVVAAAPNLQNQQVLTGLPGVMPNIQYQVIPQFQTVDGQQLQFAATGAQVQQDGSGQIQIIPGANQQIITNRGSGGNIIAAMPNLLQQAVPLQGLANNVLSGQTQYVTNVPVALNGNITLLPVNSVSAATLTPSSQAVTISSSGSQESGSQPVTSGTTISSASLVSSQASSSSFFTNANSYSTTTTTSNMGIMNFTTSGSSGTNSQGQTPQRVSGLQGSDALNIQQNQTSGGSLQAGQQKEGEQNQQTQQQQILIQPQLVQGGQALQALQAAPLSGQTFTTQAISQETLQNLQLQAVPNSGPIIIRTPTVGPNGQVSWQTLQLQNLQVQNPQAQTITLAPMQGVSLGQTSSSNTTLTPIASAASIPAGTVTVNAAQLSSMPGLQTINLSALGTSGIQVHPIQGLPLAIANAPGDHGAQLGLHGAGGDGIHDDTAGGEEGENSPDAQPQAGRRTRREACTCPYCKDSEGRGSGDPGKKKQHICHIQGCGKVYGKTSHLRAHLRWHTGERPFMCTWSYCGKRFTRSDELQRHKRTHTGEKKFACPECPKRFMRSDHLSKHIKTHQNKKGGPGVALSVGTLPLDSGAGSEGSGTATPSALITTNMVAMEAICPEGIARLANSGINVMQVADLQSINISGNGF
Paired box protein Pax-6 (Homo sapiens), sequence (P26367 whole entry, looked up): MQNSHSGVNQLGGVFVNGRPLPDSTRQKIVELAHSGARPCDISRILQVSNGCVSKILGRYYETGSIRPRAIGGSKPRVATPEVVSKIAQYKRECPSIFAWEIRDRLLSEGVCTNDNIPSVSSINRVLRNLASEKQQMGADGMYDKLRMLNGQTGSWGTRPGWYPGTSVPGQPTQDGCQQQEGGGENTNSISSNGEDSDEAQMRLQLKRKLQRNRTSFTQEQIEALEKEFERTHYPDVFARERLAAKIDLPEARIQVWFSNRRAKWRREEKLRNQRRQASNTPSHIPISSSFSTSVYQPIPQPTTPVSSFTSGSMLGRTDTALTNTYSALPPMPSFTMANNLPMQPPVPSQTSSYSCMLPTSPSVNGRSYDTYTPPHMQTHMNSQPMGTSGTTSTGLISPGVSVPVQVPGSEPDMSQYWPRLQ
Estrogen receptor (Homo sapiens), sequence (P03372 whole entry, looked up, the tested form may be a part): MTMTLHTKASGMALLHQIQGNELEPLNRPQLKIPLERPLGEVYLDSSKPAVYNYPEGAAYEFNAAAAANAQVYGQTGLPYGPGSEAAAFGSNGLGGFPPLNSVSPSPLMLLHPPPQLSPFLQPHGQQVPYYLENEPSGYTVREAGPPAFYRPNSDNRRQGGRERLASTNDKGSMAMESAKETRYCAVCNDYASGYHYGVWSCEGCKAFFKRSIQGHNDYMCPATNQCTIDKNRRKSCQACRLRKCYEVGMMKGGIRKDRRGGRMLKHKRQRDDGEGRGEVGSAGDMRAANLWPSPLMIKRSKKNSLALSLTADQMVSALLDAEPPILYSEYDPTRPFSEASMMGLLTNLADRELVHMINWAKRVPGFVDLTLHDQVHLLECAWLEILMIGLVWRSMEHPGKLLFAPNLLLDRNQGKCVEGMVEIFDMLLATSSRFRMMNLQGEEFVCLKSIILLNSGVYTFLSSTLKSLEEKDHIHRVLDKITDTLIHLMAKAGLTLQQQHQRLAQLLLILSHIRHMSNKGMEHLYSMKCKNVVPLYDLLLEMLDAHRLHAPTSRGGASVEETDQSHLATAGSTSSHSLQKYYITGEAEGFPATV
Signal transducer and activator of transcription 3 (Homo sapiens), sequence (P40763 whole entry, looked up): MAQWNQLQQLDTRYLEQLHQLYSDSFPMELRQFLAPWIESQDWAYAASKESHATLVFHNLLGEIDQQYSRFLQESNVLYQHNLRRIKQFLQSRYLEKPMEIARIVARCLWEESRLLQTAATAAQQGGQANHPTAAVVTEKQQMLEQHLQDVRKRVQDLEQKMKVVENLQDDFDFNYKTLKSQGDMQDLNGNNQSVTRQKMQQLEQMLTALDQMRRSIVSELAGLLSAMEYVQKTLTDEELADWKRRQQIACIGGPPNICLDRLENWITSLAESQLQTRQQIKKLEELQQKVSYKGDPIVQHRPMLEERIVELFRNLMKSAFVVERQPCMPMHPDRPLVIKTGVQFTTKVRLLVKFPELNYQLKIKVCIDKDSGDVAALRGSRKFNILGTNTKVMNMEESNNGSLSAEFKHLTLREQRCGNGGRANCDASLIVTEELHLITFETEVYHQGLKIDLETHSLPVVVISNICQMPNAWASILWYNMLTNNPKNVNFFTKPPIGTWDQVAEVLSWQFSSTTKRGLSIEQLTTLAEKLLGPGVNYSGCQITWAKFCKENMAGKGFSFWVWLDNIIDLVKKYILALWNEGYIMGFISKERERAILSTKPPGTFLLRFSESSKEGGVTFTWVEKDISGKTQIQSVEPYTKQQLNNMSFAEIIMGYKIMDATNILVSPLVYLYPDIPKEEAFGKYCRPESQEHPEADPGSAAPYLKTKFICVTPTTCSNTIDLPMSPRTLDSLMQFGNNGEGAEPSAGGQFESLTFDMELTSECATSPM
Estrogen-related receptor gamma (Homo sapiens), sequence (P62508 whole entry, looked up, the tested form may be a part): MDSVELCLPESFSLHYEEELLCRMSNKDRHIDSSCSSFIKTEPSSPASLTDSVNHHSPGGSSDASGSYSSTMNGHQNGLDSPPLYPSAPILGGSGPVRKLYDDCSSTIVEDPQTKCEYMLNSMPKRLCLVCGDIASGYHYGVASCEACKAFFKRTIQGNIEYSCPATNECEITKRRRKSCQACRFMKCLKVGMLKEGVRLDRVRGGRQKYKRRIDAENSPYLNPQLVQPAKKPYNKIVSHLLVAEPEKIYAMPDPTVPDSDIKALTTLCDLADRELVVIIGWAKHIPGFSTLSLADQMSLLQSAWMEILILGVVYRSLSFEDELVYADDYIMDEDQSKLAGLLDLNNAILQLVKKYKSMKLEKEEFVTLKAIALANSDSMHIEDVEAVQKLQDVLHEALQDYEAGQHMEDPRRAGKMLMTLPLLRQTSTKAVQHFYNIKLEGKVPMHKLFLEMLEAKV

NCC1(Cc2noc(=O)[nH]2)CCCCC1
not listed: [15] | [16] | [17] | [18]
inactive: all other assays above

Cc1ccc(C)c(C)c1
active: [2] 27.5 µM
not listed: [14] | [18]
inactive: all other assays above

CCCCCCCCCCCCCCCCCC(=O)O
active: [15] 25.9 µM
not listed: [12] | [17]
inactive: all other assays above

Cc1ccc(C)c(O)c1C
not listed: [14] | [16] | [17] | [18]
inactive: all other assays above

C[Si]1(C)O[Si](C)(C)O[Si](C)(C)O[Si](C)(C)O1
active: [2] 26.6 µM | [15] 38.8 µM
not listed: [14] | [17] | [18]
inactive: all other assays above

CCCCOC(=O)CCCCCCCCC(=O)OCCCC
active: [9] 146 µM
not listed: [17] | [18]
inactive: all other assays above

C[C@]12C=CC(=O)C=C1CC[C@@H]1[C@@H]2C(=O)C[C@@]2(C)[C@H]1CC[C@]2(O)C(=O)CO
active: [2] 55.6 µM | [15] 58.3 µM
not listed: [14] | [16] | [17] | [18]
inactive: all other assays above

COCCOCCOC
not listed: [17] | [18]
inactive: all other assays above

CC(C)(C)c1cc(O)c(C(C)(C)C)cc1O
active: [1] 34.3 µM | [3] 22.6 µM | [4] 114 µM | [5] 65.5 µM | [6] 7.79 µM | [8] 42.2 µM | [9] 8.01 µM | [12] 32 µM | [13] 37.6 µM
inactive: [2] | [7] | [10] | [11] | [15] | [16] | [14] | [17]

Cc1cccc(Nc2cc(Cl)nc(SCC(=O)O)n2)c1C
active: [2] 29.8 µM
not listed: [16] | [18]
inactive: all other assays above

CC(C)c1ccc(C(=O)N=C(N)N)cc1S(C)(=O)=O
active: [2] 31.7 µM | [15] 68.6 µM
not listed: [14] | [16] | [18]
inactive: all other assays above

CCCCc1ccc2c(n1)[C@@H](c1ccc(OC)cc1C[C@H](C)C(=O)O)[C@H](C(=O)O)[C@H]2c1ccc2c(c1)OCO2
not listed: [6] | [15] | [17] | [18]
inactive: all other assays above

Cc1nc(-c2ccc3c(c2)CCN(CCC2CCC(NC(=O)/C=C/c4ccc(F)cc4)CC2)CC3)no1 (configuration not stated)
not listed: [6] | [14] | [16] | [18]
inactive: all other assays above

CN1CCCC1=O
not listed: [6] | [14] | [16] | [17] | [18]
inactive: all other assays above

Cc1oc(-c2ccccc2)nc1CCOc1cccc2c1ccn2CCC(=O)O
active: [3] 23.8 µM
not listed: [6] | [14] | [15] | [18]
inactive: all other assays above

CCCCN(CCCC)CCCC
active: [2] 26.5 µM
not listed: [6] | [14] | [16] | [17] | [18]
inactive: all other assays above

CCCCC(CC)COC(=O)CC(C(=O)OCC(CC)CCCC)S(=O)(=O)O (configuration not stated)
active: [2] 1.1 µM
not listed: [6] | [16] | [18]
inactive: all other assays above
